Our source for the growth values is PubChem BioAssay (NCI).

This is part of a sample that, as a whole, favours compounds with a hit. Of some 83,000 tested, about 20% had one in any assay.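 Note: values are percent growth. 100 is the growth of untreated cells, values between 100 and 0 indicate rising inhibition; between -100 and 0 indicates cell death.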 A number with no mark means an inactive call. The source made the active and inactive calls. Rule for the calls: active = growth percent below 10; inactive = the rest.

Holding throughout (test): NCI-60 one-dose screen, 48 h (100 = growth as untreated, 0 = no growth, -100 = all killed)
Common to all, as to conditions: 10 µM unless noted

Test [1] has as its system NCI-H23 lung.
Test [2] relates to NCI-H226 lung.
Test [3] has as its system HOP-62 NSCLC.
Test [4] concerns NCI-H460 lung.
The subject of test [5] is HOP-92 NSCLC.
Test [6] relates to NCI-H522 lung.
Test [7] has as its system A549/ATCC NSCLC.
In test [8] the test system is 786-0 renal.
The subject of test [9] is NCI-H322M lung.
Test [10] deals with COLO 205 colon.

For `Nc1cc2nc3ccccc3oc-2cc1=O`, the growth is -33.2% (active) in [1]; 67.4% in test [2]; 25.4% in [3]; -28.7% (active) in test [4]; 112% in test [5]; -16.5% (active) in test [6]. Further, the growth in [7] is -42.4% (active); in test [8] it was 81.9%.
Consider `CCCCNCC(O)c1cc(-c2ccc(C(F)(F)F)cc2)nc(-c2ccc(C(F)(F)F)cc2)c1` (configuration not stated), for which the growth in test [1] was -63.9% (active); in [2], -76.2% (active); in test [9], -74.3% (active); in test [3] it was -90.5% (active); in [4], -76.7% (active); in test [6] it was -79% (active). The growth is -83.5% (active) in [7], -78.7% (active) in [8] and -87.2% (active) in test [10].
Take `COc1cc(Cn2c(-c3ccccc3)cc3c2-c2oncc2CC3)cc(OC)c1OC`: the growth is 48.4% in [1]; 51% in [2]; -13.2% (active) in [9]; 39% in [3]; 9.75% (active) in [4]; 5.31% (active) in test [6]. The growth in [7] was 23.9%; in [8], 32.7%; in [10] it was 14.5%.
Take `COc1ccc(-c2nn(-c3cccc(Cl)c3)cc2/C=C2\C(=N)N(c3ccccc3)N=C2N)cc1`: the growth in test [1] is 51.2%; in test [2], 40.8%; in test [9], 44.9%; in test [3] it was 65.8%; in [4] it was 6.92% (active); in test [6], 51.5%. In addition, the growth in test [7] was 36.6%; in [8], 29.1%; in test [10], -22.8% (active).
As for `NCCCOc1cc2ccccc2cc1C(=O)NCCCOc1cc2ccccc2cc1C(=O)Nc1ccc(Cl)cc1O`, the growth is -67.6% (active) in test [1]; -85.8% (active) in [2]; -51.9% (active) in [9]; -100% (active) in test [3]; -72.3% (active) in [4]; -65.1% (active) in [6]. In addition, the growth was -75.2% (active) in test [7], -82.4% (active) in [8] and -54.1% (active) in [10].
As to `C=CC[C@]1(O)CC[C@H]2[C@@H]3CCc4cc(O)ccc4[C@H]3CC[C@@]21C`, the growth in test [1] is 112%; in test [2] it was 98.9%; in test [9] it was 97%; in test [3], 104%; in [4], 97.8%; in [6], 63.9%. For the same compound, the growth was 91.3% in [7], 95.8% in test [8] and 104% in test [10].
With `COc1cc(OC)cc(-c2n/c(=C\c3c(O)[nH]c4ccc(Cl)cc34)cc3c2=Nc2ccccc2-3)c1`, the growth in test [1] is 34%; in test [2], 84.3%; in test [9], 93.2%; in [3], 72.5%; in test [4], 43.3%; in test [6], 60.7%. The growth in test [7] is 58.5%; in test [8] it was 39.3%; in [10] it was 90.5%.
Consider `Cc1nc2ccc(Nc3nc(NCCN4CCOCC4)nc(Nc4ccc(F)cc4)n3)cc2n1Cc1ccccc1`, for which the growth was 67% in test [1]; 72.1% in [2]; 64.1% in test [9]; 47.8% in test [3]; 29.4% in test [4]; 58.7% in test [6]. Further, the figures for the growth in test [7], in test [8] and in test [10] were 46.3%, 4.17% (active) and 1.19% (active), respectively.
With `COc1cc2c(cc1OC)C(=O)C(Br)CC2` (configuration not stated), the growth is 45.8% in test [1]; 90.8% in test [2]; 102% in test [9]; 51% in [3]; 75% in test [4]; -17.3% (active) in test [6]. The results for the growth in test [7], in test [8] and in test [10] were 80.1%, 63.8% and 24.6%, respectively.
For the compound `N=c1n(Cc2ccccc2)c(N)cc(=O)n1Cc1ccccc1`, the growth is 12.7% in [1]; 5.6% (active) in [2]; 26.5% in [9]; 26.7% in [3]; -25% (active) in test [4]; 10.1% in test [6]. The growth was -47.2% (active) in [7], 19.2% in test [8] and 66.8% in [10].
For the compound `Cc1ccc(/C=C/C(=N/N=C(N)N)c2ccccc2)cc1`, the growth in test [1] is 31.3%; in [2] it was 59.5%; in test [9], 41.1%; in test [3] it was 25.8%; in [4], 8.15% (active); in [6] it was 9.07% (active). The growth in [7] is 18.7%; in [8] it was 32.8%; in test [10] it was -16.4% (active).
`COC(=O)C(C)NC1=C(Cl)C(=O)C(NC(C)C(=O)OC)=C(Cl)C1=O` (configuration not stated): the growth in test [1] is 101%; in [2], 100%; in [9], 101%; in test [3], 98.7%; in [4], 95.9%; in test [6], 78.2%. Also, the values for the growth in test [7] and in test [8] were 98.9% and 105%, respectively.
For `CCOc1c(C#N)c2c(N)ncnc2n1C1OC(CO)C(O)C1O` (configuration not stated), the growth is 50.6% in test [1]; 71.8% in [2]; 76.6% in test [9]; 76.6% in [3]; 0.566% (active) in [4]; -22.4% (active) in test [6]. Also, the growth in test [7] is 8.54% (active); in test [8], 76.1%; in test [10], 8.97% (active).
In the case of `O=C1/C(=C\c2cccn2Cc2ccc(Cl)cc2)c2ccccc2N1c1c(Cl)cccc1Cl`, the growth is 86.3% in test [1]; 59.3% in test [2]; 68.6% in test [9]; 98.6% in test [3]; 94% in [4]; 76.6% in test [6]. Also, the growth in [7] is 67.2%; in test [8], 81.7%; in [10], 93.6%.
Consider `CC(=O)O[C@H]1[C@H](CC#CC#CC[C@@H]2C[C@]3(C)[C@H]4CC=C5[C@H]6[C@@H](C)[C@H](C)CC[C@]6(C(=O)NCCN(CCN)CCN)CC[C@@]5(C)[C@]4(C)CC[C@H]3C(C)(C)[C@H]2OC(C)=O)C[C@]2(C)[C@H]3CC=C4[C@H]5[C@@H](C)[C@H](C)CC[C@]5(C(=O)NCCN(CCN)CCN)CC[C@@]4(C)[C@]3(C)CC[C@H]2C1(C)C`, for which the growth in test [1] is 11.9%; in [2] it was 69.5%; in test [9] it was 63.3%; in test [3] it was 87.1%; in test [4], 80.5%; in test [6], 15.2%. Moreover, the values for the growth in test [7], in [8] and in test [10] were 43%, 82.8% and 78%, respectively.
Consider `O=C(OCc1ccc2c(Br)cc(Br)c(O)c2n1)c1cc2ccccc2[nH]1`, for which the growth in test [1] was -27.4% (active); in [2], -66.5% (active); in test [9] it was 51.6%; in [3], 13.7%; in test [4] it was -38.7% (active); in test [6], -74.2% (active). Moreover, the growth was 14.5% in [7], -78.2% (active) in [8] and -74% (active) in [10].
`CCOCC(O)(c1ccc(Cl)cc1)c1ccc(Cl)cc1`: the growth is 95.1% in test [1]; 113% in [2]; 93.9% in test [9]; 115% in test [3]; 107% in test [4]; 89.4% in test [6]. Moreover, the growth in test [7] is 83.2%; in test [8], 104%; in test [10], 111%.
For `CCc1oc2ccccc2c1C(=O)c1cc(I)c(O)c(I)c1`, the growth is 58.5% in test [1]; 74.8% in [2]; 98.3% in [9]; 108% in [3]; 21.6% in test [4]; 30% in test [6]. The growth in test [7] was 40.3%; in test [8], 62%; in test [10], 104%.
As for `C/C(=C\C(=N\N=C(N)N)c1ccc(Cl)cc1)c1ccc(Cl)cc1`, the growth is -71.5% (active) in [1]; -69.6% (active) in [2]; -36% (active) in test [9]; -86.3% (active) in test [3]; -66.8% (active) in test [4]; -88.4% (active) in test [6]. Besides, the figures for the growth in [7], in [8] and in test [10] were -81.3% (active), -70.3% (active) and -90.2% (active), respectively.
Regarding `NC(=O)Nc1ccc2ncnc(Nc3cccc(O)c3)c2c1`, the growth in test [1] was 100%; in test [2] it was 102%; in test [9], 83.5%; in test [3] it was 92.8%; in test [4] it was 108%; in [6] it was 102%. The growth was 93.5% in test [7], 92.6% in [8] and 94.7% in [10].
For `NC(N)=N/N=C/c1ccccc1`, the growth in test [1] was 102%; in [2], 97.8%; in test [3], 101%; in test [4], 103%; in test [6], 85.6%; in [7] it was 97.4%. The growth in [8] is 103%; in test [10] it was 99.9%.
In the case of `COc1ccc(-c2nc(-c3ccccc3OCc3ccccc3OC)nc(C)c2C(C)=O)cc1`, the growth was 74.8% in [1]; 81.5% in [2]; 91.5% in test [3]; 80.6% in test [4]; 71.2% in test [5]; 78.3% in [6]. In addition, the growth in [7] was 79.7%; in test [8], 91.3%.
Take `CN(C)CCOc1nc2c3ccncc3cc(-c3cccc(Cl)c3)c2c2cnccc12`: the growth in test [1] was 29.7%; in test [2] it was 35%; in [3], 43.5%; in [4], 10.5%; in test [5], 56.2%; in [6], 31.9%. In addition, the results for the growth in test [7], in [8] and in test [10] were 16.4%, 33.4% and 13.8%, respectively.
Regarding `COc1cc2c(cc1OC)C(=O)OC2`, the growth in test [1] is 118%; in [2] it was 93.4%; in test [3] it was 113%; in test [4], 110%; in test [5], 75.5%; in test [6], 111%. The growth was 104% in [7], 114% in test [8] and 134% in [10].
Turning to `COc1ccc(/C=C2\N=C(c3cccnc3)N(c3ccccc3)NC2=O)cc1`, the growth was 95.8% in test [1]; 86.8% in test [2]; 109% in [3]; 96.4% in test [4]; 22.9% in test [5]; 98.2% in test [6]. For the same compound, the growth in test [7] is 95.7%; in test [8] it was 100%; in [10], 113%.
For `C=CCN(CCOC(=O)c1ccc([N+](=O)[O-])cc1)CCOC(=O)c1ccc([N+](=O)[O-])cc1`, the growth in test [1] was 106%; in test [2] it was 94.9%; in test [3] it was 91.9%; in test [4], 115%; in test [5] it was 87.1%; in [6], 95.3%. Besides, the growth in [7] is 102%; in test [8], 103%; in [10], 112%.
With `COc1cc(C2CC(c3ccc(Cl)cc3)=NN2C=O)ccc1OS(=O)(=O)c1ccc(C)cc1` (configuration not stated), the growth in test [1] is 83.5%; in test [2], 84.5%; in test [3], 96.6%; in [4] it was 91%; in [5], 85.1%; in test [6], 82.7%. Also, the growth in [7] is 78.8%; in test [8], 88.4%; in [10] it was 100%.
Regarding `CCCCN(CCCC)CCC(=O)c1ccc(OC)c2ccccc12`, the growth in [1] is 111%; in [2], 95.7%; in [3] it was 101%; in test [4], 109%; in test [5], -13.7% (active); in test [6] it was 90.6%. The growth was 80.1% in [7], 65.5% in [8] and 60.1% in [10].
For the compound `CC(C)c1[nH]ncc1-c1nc2ccc3[nH]ncc3c2c2c1CCCC2`, the growth is 32.7% in [1]; 35.5% in test [2]; 30.5% in test [3]; 16.1% in test [4]; 58.5% in [5]; 41% in test [6]. In addition, the figures for the growth in [7], in test [8] and in test [10] were 13.9%, 23.2% and 7.79% (active), respectively.
